Reference: PubChem BioAssay (NCATS)
Records with an inconclusive call do not appear. Calls of active or inactive are those of the source. Calls follow the shape of the dose curve; as a rule, active = well fitted curve in the direction sought with a large enough effect; inconclusive = small, poorly fitted or top-dose-only effect, or another doubt; inactive = no such curve, though single readings can be large; an effect the other way counts as inactive or inconclusive.

Tests used:
[1] = qHTS of pediatric cancer cell lines to identify multiple opportunities for drug repurposing: Primary screen for MG 63 (6-TG R) cells (AID 1347105); also: nearly all actives have a fitted effect of over 50% in size; also: potency is read from the fitted curve at half-maximal effect
Method in brief: (§1)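 Luminescence from CellTiter-Glo served as readout of metabolically active cells after 48 h compound exposure. Titrations: MIPE 11-point, from 0.78 nM; NPC 8-point, from 0.59 nM (final). Concentration-response curves came straight from the primary screen.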

[2] = qHTS of pediatric cancer cell lines to identify multiple opportunities for drug repurposing: Primary screen for Rh30 cells (AID 1347107); also: nearly all actives have a fitted effect of over 75% in size; also: potency is read from the fitted curve at half-maximal effect
Method in brief: (§2)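 Viability after 48 h compound treatment at 37C, 500-1,000 cells/well, read as ATP luminescence with CellTiter-Glo. Primary screens used 11-point (MIPE, 0.78 nM-46 µM) or 8-point (NPC, 0.59 nM-46 µM) final concentrations; follow-up screens used 11-point dilutions.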

[3] = qHTS of pediatric cancer cell lines to identify multiple opportunities for drug repurposing: Primary screen for Rh41 cells (AID 1347108); also: potency is read from the fitted curve at half-maximal effect; nearly all actives have a fitted effect of over 70% in size
Method in brief: as §1

[4] = qHTS of pediatric cancer cell lines to identify multiple opportunities for drug repurposing: Confirmatory screen for SK-N-MC cells (AID 1347111);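 also: cells exposed to compound for 48 h before the readout; nearly all actives have a fitted effect of over 70% in size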; also: potency is read from the fitted curve at half-maximal effect
Method in brief: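 SK-N-MC cells at 500-1,000 cells/well in growth media were pre-incubated 5 h, then exposed to compounds at 11-point dilutions for 48 h at 37 degrees C, 5% CO2. Viability was read as CellTiter-Glo luminescence.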

[5] = qHTS of pediatric cancer cell lines to identify multiple opportunities for drug repurposing: Confirmatory screen for DAOY cells (AID 1347114); also: nearly all actives have a fitted effect of over 65% in size; also: potency is read from the fitted curve at half-maximal effect
Method in brief: (§3)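 Viability measured as metabolically active cells via CellTiter-Glo luminescence following 48 hours of compound exposure, 11-point dilutions in confirmatory testing. 500-1,000 cells/well plated 5 hours before dosing; controls were DMSO and 2.3 µM bortezomib.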

[6] = qHTS of pediatric cancer cell lines to identify multiple opportunities for drug repurposing: Confirmatory screen for NB-EBc1 cells (AID 1347115); also: potency is read from the fitted curve at half-maximal effect; nearly all actives have a fitted effect of over 45% in size
Method in brief: as §2

[7] = qHTS of pediatric cancer cell lines to identify multiple opportunities for drug repurposing: Confirmatory screen for SJ-GBM2 cells (AID 1347116); also: nearly all actives have a fitted effect of over 60% in size; also: potency is read from the fitted curve at half-maximal effect
Method in brief: as §3

[8] = qHTS of pediatric cancer cell lines to identify multiple opportunities for drug repurposing: Confirmatory screen for BT-37 cells (AID 1347117); details: BT-37 pediatric cancer cells, viability; activity change, negative = cytotoxic: at 45.9 µM (top of the series); also: nearly all actives have a fitted effect of over 55% in size; also: potency is read from the fitted curve at half-maximal effect
Method in brief: as §2

[9] = qHTS of pediatric cancer cell lines to identify multiple opportunities for drug repurposing: Confirmatory screen for TC32 cells (AID 1347118); also: nearly all actives have a fitted effect of over 65% in size; also: potency is read from the fitted curve at half-maximal effect
Method in brief: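 TC32 cells, 500-1,000/well in growth medium, compound-treated 48 h at 37 °C; viability from CellTiter-Glo luminescence. Primary screen: MIPE 11-point (0.78 nM–46 µM final), NPC 8-point (0.59 nM–46 µM final); confirmatory at 11-point dilutions.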

[10] = qHTS of pediatric cancer cell lines to identify multiple opportunities for drug repurposing: Confirmatory screen for MG 63 (6-TG R) cells (AID 1347119); also: nearly all actives have a fitted effect of over 55% in size; also: potency is read from the fitted curve at half-maximal effect
Method in brief: as §2

[11] = qHTS of pediatric cancer cell lines to identify multiple opportunities for drug repurposing: Confirmatory screen for control Hh wild type fibroblast cells (AID 1347121); also: nearly all actives have a fitted effect of over 70% in size
Method in brief: as §2

[12] = qHTS of pediatric cancer cell lines to identify multiple opportunities for drug repurposing: Confirmatory screen for Rh41 cells (AID 1347123); also: potency is read from the fitted curve at half-maximal effect; nearly all actives have a fitted effect of over 60% in size
Method in brief: as §2

[13] = qHTS of pediatric cancer cell lines to identify multiple opportunities for drug repurposing: Confirmatory screen for Rh18 cells (AID 1347125); also: nearly all actives have a fitted effect of over 55% in size; also: potency is read from the fitted curve at half-maximal effect
Method in brief: as §2

[14] = qHTS of pediatric cancer cell lines to identify multiple opportunities for drug repurposing: Primary screen for control Hh wild type fibroblast cells (AID 1347106);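 also: a drop in luminescence marks cytotoxicity and a rise apparent proliferation; nearly all actives have a fitted effect of over 55% in size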
Method in brief: as §2

[15] = qHTS of pediatric cancer cell lines to identify multiple opportunities for drug repurposing: Confirmatory screen for NB1643 cells (AID 1347109); also: potency is read from the fitted curve at half-maximal effect; nearly all actives have a fitted effect of over 45% in size
Method in brief: as §2

[16] = qHTS of pediatric cancer cell lines to identify multiple opportunities for drug repurposing: Confirmatory screen for A673 cells (AID 1347110); also: potency is read from the fitted curve at half-maximal effect; nearly all actives have a fitted effect of over 65% in size
Method in brief: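 Concentration-response curves came straight from titrations: 11 points (0.78 nM to 46 µM) for MIPE and several concentrations (0.59 nM to 46 µM) for NPC in primary, 11 points in follow-up. Readout: ATP luminescence at 48 h.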

[17] = qHTS of pediatric cancer cell lines to identify multiple opportunities for drug repurposing: Confirmatory screen for BT-12 cells (AID 1347112); also: nearly all actives have a fitted effect of over 55% in size; also: potency is read from the fitted curve at half-maximal effect
Method in brief: as §2

[18] = qHTS of pediatric cancer cell lines to identify multiple opportunities for drug repurposing: Confirmatory screen for LAN-5 cells (AID 1347113); also: nearly all actives have a fitted effect of over 65% in size; also: potency is read from the fitted curve at half-maximal effect
Method in brief: as §2

[19] = qHTS of pediatric cancer cell lines to identify multiple opportunities for drug repurposing: Confirmatory screen for U-2 OS cells (AID 1347122); also: nearly all actives have a fitted effect of over 65% in size; also: potency is read from the fitted curve at half-maximal effect
Method in brief: as §2

[20] = qHTS of pediatric cancer cell lines to identify multiple opportunities for drug repurposing: Confirmatory screen for RD cells (AID 1347124); also: potency is read from the fitted curve at half-maximal effect
Method in brief: as §2

Compound: COC(=O)C=CC(=O)OC
- Potency [1]: 0.235 µM (active)
- Potency [2]: inactive
- Potency [3]: 23.5 µM (active)
- Potency [4]: 3.29 µM (active)
- Potency [5]: inactive
- Potency [6]: 20.8 µM (active)
- Potency [7]: inactive
- Potency [8]: 3.29 µM (active)
- Potency [9]: 3.29 µM (active)
- Potency [10]: 13.1 µM (active)
- Potency [11]: inactive
- Potency [12]: 23.3 µM (active)
- Potency [13]: 14.7 µM (active)

Compound: Nc1ccc(C(=O)Nc2cccc(-c3nc(N4CCOCC4)c4oc5ncccc5c4n3)c2)cn1
- Potency [14]: inactive

Compound: CCC(C(=O)O)C1CCC(C)C(C(C)C(O)C(C)C(=O)C(CC)C2OC3(C=CC(O)[C@@]4(CC[C@](C)(C5CC[C@@](O)(CC)C(C)O5)O4)O3)C(C)CC2C)O1 (stereo partly drawn)
- Potency [1]: 18.7 µM (active)
- Potency [2]: inactive
- Potency [3]: 3.72 µM (active)
- Potency [15]: 1.17 µM (active)
- Potency [16]: 5.85 µM (active)
- Potency [4]: inactive
- Potency [17]: 3.69 µM (active)
- Potency [18]: 1.17 µM (active)
- Potency [5]: 3.29 µM (active)
- Potency [8]: inactive
- Potency [9]: inactive
- Potency [10]: inactive
- Potency [19]: 7.37 µM (active)
- Potency [12]: 1.47 µM (active)

Compound: CC(C)c1cnn2c(NCc3ccccc3)cc(NCCCCCCN)nc12
- Potency [1]: 5.9 µM (active)
- Potency [3]: 7.43 µM (active)

Compound: CC(=O)NCC(=O)N1[C@H]2CC[C@H]1c1cc(Nc3ncc(C(F)(F)F)c(NC4CCC4)n3)ccc12
- Potency [1]: 2.35 µM (active)
- Potency [3]: 1.48 µM (active)
- Potency [4]: 0.0827 µM (active)
- Potency [18]: 1.47 µM (active)
- Potency [7]: 5.85 µM (active)
- Potency [8]: 11.7 µM (active)
- Potency [9]: 0.0465 µM (active)
- Potency [10]: 0.233 µM (active)
- Potency [19]: 1.85 µM (active)
- Potency [12]: 1.31 µM (active)
- Potency [20]: 13.1 µM (active)
- Potency [13]: 2.93 µM (active)

Compound: O=C(Nc1cccc(Nc2ncc(Br)c(NCCc3cnc[nH]3)n2)c1)N1CCCC1
- Potency [1]: 14.8 µM (active)
- Potency [3]: 9.35 µM (active)

Compound: COc1cc(O)c2c(c1)C1OC1C[C@H](O)[C@H](O)C(=O)C=CC[C@H](C)OC2=O (stereo partly drawn)
- Potency [1]: 18.7 µM (active)
- Potency [3]: 11.8 µM (active)
- Potency [15]: 4.65 µM (active)
- Potency [16]: 11.7 µM (active)
- Potency [4]: 9.27 µM (active)
- Potency [18]: 7.37 µM (active)
- Potency [5]: 16.5 µM (active)
- Potency [7]: 5.85 µM (active)
- Potency [8]: 14.7 µM (active)
- Potency [9]: 9.27 µM (active)
- Potency [10]: 5.85 µM (active)
- Potency [12]: 0.165 µM (active)
- Potency [13]: 18.5 µM (active)

Compound: C[C@H](NCc1ccc2c(c1)nc(NC(=O)c1ccc(-c3cn[nH]c3)s1)n2CCc1ccccc1)C(C)(C)C
- Potency [1]: 2.96 µM (active)
- Potency [2]: 14.8 µM (active)
- Potency [3]: 2.35 µM (active)
- Potency [15]: 1.04 µM (active)
- Potency [4]: 0.928 µM (active)
- Potency [17]: 2.93 µM (active)
- Potency [18]: 1.65 µM (active)
- Potency [5]: 2.93 µM (active)
- Potency [6]: 1.31 µM (active)
- Potency [7]: 0.928 µM (active)
- Potency [8]: 0.928 µM (active)
- Potency [9]: 0.928 µM (active)
- Potency [10]: 2.33 µM (active)
- Potency [19]: 1.17 µM (active)
- Potency [12]: 0.928 µM (active)
- Potency [20]: 1.17 µM (active)
- Potency [13]: 3.29 µM (active)

Compound: O=C(NC1CC1)c1cccc(-c2ccc3c(NC(=O)C4CC4)n[nH]c3c2)c1
- Potency [1]: 1.48 µM (active)
- Potency [2]: inactive
- Potency [3]: 2.96 µM (active)
- Potency [4]: 8.27 µM (active)
- Potency [18]: inactive
- Potency [5]: 9.27 µM (active)
- Potency [9]: 5.85 µM (active)
- Potency [10]: 11.7 µM (active)
- Potency [13]: inactive

Compound: O=C1CSC(=O)N1C(CCc1ccncc1)COc1ccc(-c2cccc([N+](=O)[O-])c2)cc1 (stereo not drawn)
- Potency [14]: inactive

Compound: COc1ccc(Nc2cc(-c3cnc(N)nc3)nc(N3CCOCC3)n2)cn1
- Potency [1]: 3.72 µM (active)
- Potency [2]: 5.9 µM (active)
- Potency [3]: 2.96 µM (active)
- Potency [15]: 8.27 µM (active)
- Potency [16]: 9.27 µM (active)
- Potency [4]: 6.57 µM (active)
- Potency [18]: 2.33 µM (active)
- Potency [7]: 2.61 µM (active)
- Potency [8]: 10.4 µM (active)
- Potency [9]: 3.69 µM (active)
- Potency [10]: 1.31 µM (active)
- Potency [11]: inactive
- Potency [19]: 9.27 µM (active)
- Potency [12]: 4.14 µM (active)
- Potency [20]: 2.61 µM (active)
- Potency [13]: 11.7 µM (active)

Compound: Nc1ncn([C@@H]2O[C@H](CO)[C@@H](O)[C@@H]2O)c(=O)n1
- Potency [1]: inactive
- Potency [15]: 16.5 µM (active)
- Potency [4]: 16.5 µM (active)
- Potency [17]: 18.5 µM (active)
- Potency [18]: 16.5 µM (active)
- Potency [7]: 16.5 µM (active)
- Potency [8]: 16.5 µM (active)
- Potency [9]: 4.65 µM (active)
- Potency [19]: 8.27 µM (active)
- Potency [12]: 16.5 µM (active)
- Potency [20]: 20.8 µM (active)
- Potency [13]: 20.8 µM (active)

Compound: CCNC(=O)Nc1ccc(-c2nc3c(c(N4CCOC[C@H]4C)n2)CCN(C2COC2)C3)cc1
- Potency [1]: 0.743 µM (active)
- Potency [3]: 1.48 µM (active)

Compound: CC(C)NC[C@@H](C(=O)N1CCN(c2ncnc3c2[C@H](C)C[C@H]3O)CC1)c1ccc(Cl)cc1
- Potency [1]: 3.72 µM (active)
- Potency [3]: 0.332 µM (active)
- Potency [4]: 2.93 µM (active)
- Potency [17]: inactive
- Potency [18]: 2.93 µM (active)
- Potency [5]: inactive
- Potency [7]: inactive
- Potency [9]: 4.14 µM (active)
- Potency [10]: 11.7 µM (active)
- Potency [11]: inactive
- Potency [12]: 0.737 µM (active)

Compound: CC(C)(N)c1ccc(-c2nc3ccccc3nc2-c2ccccc2)cc1
- Potency [1]: 23.5 µM (active)
- Potency [3]: 10.5 µM (active)
- Potency [15]: 26.1 µM (active)
- Potency [16]: 2.93 µM (active)
- Potency [4]: 0.465 µM (active)
- Potency [17]: 0.928 µM (active)
- Potency [18]: 0.465 µM (active)
- Potency [5]: inactive
- Potency [8]: 18.5 µM (active)
- Potency [9]: 1.47 µM (active)
- Potency [19]: inactive
- Potency [20]: inactive
- Potency [13]: 1.65 µM (active)
